Experimental data reported in PubChem BioAssay.
The source made the active and inactive calls. How the calls were made is not given here.

These compounds were tested against L-lactate dehydrogenase (Plasmodium falciparum (isolate CDC / Honduras)) (UniProt Q27743) (assay: PfLDH activity inhibition – cell lysate, 3D7 strain, counter-screen for P. falciparum growth inhibition project (AID 2304;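 further: 0% = vehicle and 100% = reference inhibitor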)). Conditions: P. falciparum 3D7 crude extract, LDH APAD/NBT absorbance; at 2 µM; stronger effect = higher value.
Sequence of L-lactate dehydrogenase (Plasmodium falciparum (isolate CDC / Honduras)) (Q27743 whole entry, looked up): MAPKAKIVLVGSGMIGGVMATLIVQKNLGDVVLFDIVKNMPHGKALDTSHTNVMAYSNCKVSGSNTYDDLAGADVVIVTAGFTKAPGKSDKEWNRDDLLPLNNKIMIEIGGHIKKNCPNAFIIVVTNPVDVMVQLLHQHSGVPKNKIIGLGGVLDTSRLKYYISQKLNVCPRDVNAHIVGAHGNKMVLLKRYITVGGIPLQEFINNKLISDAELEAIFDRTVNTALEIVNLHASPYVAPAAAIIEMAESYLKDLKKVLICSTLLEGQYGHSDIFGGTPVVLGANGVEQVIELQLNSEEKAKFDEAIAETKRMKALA

SMILES | inhibition
FC(F)(F)c1ccc2nc(-c3ccc(-c4ccc(CNCCc5ccncc5)cc4)cc3)[nH]c2c1 | 6% (inactive)
CN(C(=O)/C=C/c1c(Cl)cccc1Cl)C1CCN(CCCCCNC(=O)/C=C/c2ccc(Cl)c(Cl)c2)CC1 | 4% (inactive)
COc1ccc(CCn2c(=N)c(C(=O)NCc3cccnc3)cc3c(=O)n4ccccc4nc32)cc1 | -2% (inactive)
COc1cc(F)c2ncc(Cl)c(CCN3CCC(NCc4ccc5c(c4)NC(=O)CS5)CC3)c2c1 | -6% (inactive)
Fc1ccc2nc(-c3ccc(-c4cccc(CN5CCN(c6ccncc6)CC5)c4)cc3)[nH]c2c1 | -3% (inactive)
O=c1cc(NCCCNCc2cc(Br)ccc2F)[nH]c2ccccc12 | 6% (inactive)
O=C(Nc1ccc(S(=O)(=O)N2CCCCCC2)cc1)c1cc(-c2ccccc2O)n[nH]1 | 6% (inactive)
CC(C)NCc1cccc(-c2ccc(-c3nc4ccccc4[nH]3)cc2)c1 | -2% (inactive)
O=C(NCCCCN1CCC(c2c[nH]c3ccccc23)CC1)c1sc(-c2ccc(C(F)(F)F)cc2)nc1CO | 0% (inactive)
O=C(Nc1ccc(Cl)cc1F)NC1CCN(CCCCCNC(=O)[C@@H]2C[C@H]2c2ccc(Cl)c(Cl)c2)CC1 | -5% (inactive)
Cc1ccc2nc(C)cc(Nc3ccccc3O)c2c1 | -3% (inactive)
CC(C)c1ccc(-c2nc3ncc(Cl)cc3[nH]2)cc1 | -2% (inactive)
COc1cc(-n2cnc3cc(-c4ccc(Cl)cc4)sc3c2=O)ccc1OCCN1CCC(c2cccc(NC(C)=O)c2)CC1 | -4% (inactive)
